# CYP2C19 activ: cytochrome P450 2C19 (human) activation; activation factor at 5 µM; P33261; recombinant CYP2C19, luciferin-H EGE luminescence; stronger effect = higher value; 0 = fully inhibited enzyme, 1 = untreated enzyme; 96,000 tested, under 10 active;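 active = activation factor of at least 2 at 5 µM in the primary screen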;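 note: 0 = wells with 2.5 mM tranylcypromine and 1 = vehicle-only wells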
# CYP2C9 inh: inhibitors of human CYP2C9. 20% of 96,000 active. P11712. AID 777. inhibition, % at 5 µM. CYP2C9 Supersomes, luciferin-H conversion, luminescence;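 active = blocking of liver enzyme CYP2C9 beyond about 50% at 5 µM, limit read from the data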
# CYP2C19 inh: inhibitors of human CYP2C19; inhibition, % at 5 µM; 21% of 96,000 active; CYP2C19 Supersomes, luciferin-H EGE luminescence, 30 min; P33261;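 active = CYP2C19 inhibition above a set limit at 5 µM in the primary screen, cut at about 50% in these data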;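 note: plate controls were negative control wells for no effect and 2.5 mM tranylcypromine positive control for full effect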
# CYP2C9 act: activators of human CYP2C9 | P11712 | recombinant CYP2C9, luciferin-H conversion, luminescence; stronger effect = higher value; factor 1 = untreated enzyme, 0 = blocked | activation factor at 5 µM | 1.4% of 96,000 active | AID 1024;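 active = activation factor of 2 or more for CYP2C9 at a 5 µM dose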;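 note: 0 = sulfaphenazole-blocked wells and 1 = vehicle-only wells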
# PLK1 inh: PLK1 (human) kinase inhibition | P53350 | inhibition, % at 10 µM | 0.53% of 97,000 active | recombinant PLK1 kinase, TR-FRET peptide phosphorylation | AID 619;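 active = inhibition of 50% or more in the single-concentration screen; inactive = inhibition below 50%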;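 note: 0% = DMSO max control and 100% = H-89 dihydrochloride min control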
# Target sequence (P53350 whole entry, looked up): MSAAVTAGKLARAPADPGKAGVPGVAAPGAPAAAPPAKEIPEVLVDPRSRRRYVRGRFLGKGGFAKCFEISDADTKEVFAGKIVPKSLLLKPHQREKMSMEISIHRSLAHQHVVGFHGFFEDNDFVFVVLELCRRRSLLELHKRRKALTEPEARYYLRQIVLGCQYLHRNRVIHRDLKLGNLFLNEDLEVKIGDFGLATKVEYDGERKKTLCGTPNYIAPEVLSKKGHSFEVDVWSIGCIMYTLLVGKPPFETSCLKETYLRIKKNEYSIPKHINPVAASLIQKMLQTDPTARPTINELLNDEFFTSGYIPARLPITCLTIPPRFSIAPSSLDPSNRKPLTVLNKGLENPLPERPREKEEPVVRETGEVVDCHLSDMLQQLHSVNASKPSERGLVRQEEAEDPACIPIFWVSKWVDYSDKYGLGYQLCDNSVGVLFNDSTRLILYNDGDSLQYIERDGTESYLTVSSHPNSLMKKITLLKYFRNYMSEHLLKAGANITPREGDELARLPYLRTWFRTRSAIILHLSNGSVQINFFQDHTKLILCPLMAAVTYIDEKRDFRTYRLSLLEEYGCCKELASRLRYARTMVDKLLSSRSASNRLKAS
# PLK1 PBD inh: Plk1 (human) PBD binding inhibition; inhibition, %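 (tested at about 20 µM)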; AID 693; 0.13% of 97,000 active; Plk1 PBD phosphopeptide binding, fluorescence polarization; P53350; in the data active = inhibition above about 34%, passing the limit was not always enough
# Numbers without * were called inactive; . = no result shown. Rows were chosen to be rich in hits. Some 28% of all compounds tested hit in one or more screens of this group.
SMILES,CYP2C19 activ,CYP2C9 inh,CYP2C19 inh,CYP2C9 act,PLK1 inh,PLK1 PBD inh
O=C(CCCCn1c(=O)[nH]c2ccccc2c1=O)N1CCN(c2cccc(C(F)(F)F)c2)CC1,0.4,49,62*,0.5,-12,-11
Cc1ccc(-c2nnn(CC(=O)Nc3ccc4nn(-c5ccccc5)nc4c3)n2)o1,1,4,3,1,-4,9
Cc1nn(Cc2ccc(Cl)cc2)c(C)c1N,.,.,.,.,-4,-3
CC(=O)Nc1ccc(/C(C)=N/NS(=O)(=O)c2ccc(C)cc2)cc1,0.8,71*,24,0.3,-4,27
COc1ccc(C)cc1S(=O)(=O)N1CCN(S(=O)(=O)c2cc(C)ccc2OC)C(C)C1 (centres undefined),0,99*,100*,0,-13,-17
CCOC(=O)NC(=O)COC(=O)Cc1cc(OC)c(OC)c(OC)c1,0.9,2,8,1,-4,-3
CCNC(=O)c1ccccc1NC(=O)c1cccc(S(=O)(=O)N2CCC(C)CC2)c1,0.4,68*,59*,0.3,8,-9
COc1cccc(C(=O)N2CCN(Cc3ccc4c(c3)OCO4)CC2)c1OC,0.9,-20,9,1.2,-1,-11
CCCCS/C(=C(/C#N)C(N)=O)c1cc2c([nH]1)CCCC2,0.7,35,34,0.6,-5,3
O=C(CSc1nnc(COc2ccccc2)n1Cc1ccco1)NCc1ccco1,0.4,78*,58*,0.2,-19,-9
O=C(C1=C(O)C(=O)N(CCCN2CCOCC2)C1c1ccccn1)c1cc2ccccc2o1 (centres undefined),1.2,-21,-18,1.2,-7,-24
COc1ccc(S(=O)(=O)NNC(=O)c2csc(-n3nc(C)cc3C(F)(F)F)n2)cc1OC,0.9,54*,14,0.5,-4,2
CCc1ccccc1N1CSC2=C(C#N)C(c3cc(OC)c(OC)cc3OC)CC(=O)N2C1 (centres undefined),0.8,39,23,0.6,3,-10
COc1ccc(Cn2cnc3c(NS(C)(=O)=O)c(C)c(C)cc32)cc1,0.3,29,65*,0.7,-5,5
O=C(N/N=C/c1cccc(OCc2ccccc2)c1)c1cccs1,0.7,83*,26,0.2,-20,24
Cn1c(C(O)c2ccc3c(c2)OCO3)nc2ccccc21 (centres undefined),0,62*,97*,0.4,-11,-1
O=C(NCCCn1ccnc1)c1cn(-c2ccccc2)nc1-c1ccc(F)cc1,0,100*,96*,0,1,-1
O=c1c2[nH]c3ccc(Br)cc3c2ncn1CCCn1ccnc1,0.2,89*,82*,0.1,-13,1
CN1CCc2nc(SCCOc3ccccc3)c(C#N)cc2C1,0.1,49,91*,0.5,-3,-9
O=C(c1cccs1)N1CCN(S(=O)(=O)N2CCCCC2)CC1,0.7,6,29,0.9,-7,-5
CC1=NN(c2ccc(C)c(C)c2)C(=O)C1C(c1cccc(O)c1)C1C(=O)N(c2ccc(C)c(C)c2)N=C1C (centres undefined),0.8,61*,24,0.4,-1,14
COc1ccc(-c2nc3c(=O)n(C)c(=O)[nH]c3n2CCc2ccccc2)cc1,1,72*,-4,0.3,-10,-12
O=C(O)c1cc(S(=O)(=O)N2CCCCCC2)ccc1Cl,1.1,-15,-13,1.1,4,-7
CCc1nn2cc(-c3ccccc3)nc2s1,0.1,59*,88*,0.4,.,.
COc1ccc(C2Nc3ccccc3C(=O)N2O)cc1OC (centres undefined),0.8,9,23,0.9,-6,-3
SMILES,CYP2C19 activ,CYP2C9 inh,CYP2C19 inh,CYP2C9 act,PLK1 inh,PLK1 PBD inh
O=C(c1cccc(C(=O)N2CCN(Cc3ccccc3)CC2)c1)N1CCN(Cc2ccccc2)CC1,0,82*,97*,0.2,.,.
O=C(CCCn1c(SCC(=O)c2ccc(O)c(O)c2)nc2ccccc2c1=O)NCC1CCCO1 (centres undefined),0.5,96*,55*,0,44,7
CN(C)CCCNc1cc(Cl)c(S(=O)(=O)N2CCCCC2)cc1C(=O)O,1,-3,2,1,-13,16
CCCCOC(=O)Nc1ccccc1C(N)=O,0.8,18,22,0.8,.,.
O=C1N/C(=N/NC(=O)c2cccc3ccccc23)S/C1=C\c1ccccc1OCc1ccccc1,1.1,26,-12,0.7,-10,-11
CN=C1SC(CC(=O)Nc2cccc(C(F)(F)F)c2)C(=O)N1C (centres undefined),0.7,-286,33,3.9*,-3,18
COc1cc(CNc2ccc3[nH]c(=O)[nH]c3c2)ccc1OCC(=O)NC(C)(C)C,0.8,38,21,0.6,-1,-10
O=C(OCCNC(=O)c1ccc2ccccc2n1)c1cccnc1,0.1,66*,90*,0.3,-34,-12
COc1ccc(C)cc1NS(=O)(=O)c1cc(C)ccc1C,0.6,22,41,0.8,5,-5
COc1ccc(-c2noc(C3CCCN(C(=O)c4ccccc4OC)C3)n2)cc1OC (centres undefined),1,17,5,0.8,-5,0
O=C(Cn1c(-c2ccccc2)noc1=O)Nc1ccc(S(=O)(=O)N2CCOCC2)cc1,0.8,73*,23,0.3,-1,5
O=C(CCCc1c[nH]c2ccccc12)N1CCN(c2ccc(N3CCOCC3)nn2)CC1,0.4,32,58*,0.7,-14,4
COc1ccc(N=Cc2ccc[nH]2)cc1,1,-7,-3,1.1,-1,1
O=P(O)(CCc1ccncc1)CN1CCCCC1,1.1,-15,-14,1.1,-9,42
O=C(CSc1nc2ccc([N+](=O)[O-])cc2[nH]1)NC1CCCCC1,0.4,62*,64*,0.4,-5,18
O=C1c2ccccc2C(=O)N1CC(O)CN1CCOCC1 (centres undefined),.,.,.,.,-12,12
O=C(Cc1ccc(Br)cc1)NC1CCCCC1,0.8,-4,23,1,2,-11
CC1(C)CC(=O)C2=C(C1)N(c1ccc(F)cc1)C(=O)CC2c1ccsc1 (centres undefined),0.4,5,63*,1,-13,9
Cc1nc2sc(C(c3cccc(F)c3)N3CC(C)OC(C)C3)c(O)n2n1 (centres undefined),0.8,-2,25,1,-17,9
CCCCCC(=O)Nc1nc(C)c(-c2csc(Nc3ccc(Cl)cc3)n2)s1,0.6,32,41,0.7,-12,-14
Cc1csc(SCC(=O)NC(=O)NCc2ccccc2)n1,0.7,16,28,0.8,-5,-15
O=C(CSc1nc2ccccc2[nH]1)N1CCN(S(=O)(=O)c2ccc(Cl)cc2)CC1,0.9,18,8,0.8,-9,-12
O=C(NCCc1ccccc1)C(=O)NCC1CCCO1 (centres undefined),0.9,6,12,0.9,-6,6
O=C(O)CCc1ncc(C(F)(F)F)cc1Cl,1,1,-3,1,-11,4
Cc1csc(C(C#N)C(=O)c2cc3ccccc3o2)n1 (centres undefined),1,60*,4,0.4,-11,-5
COc1cccc(NC(=O)N2CCN(c3ccc(C(F)(F)F)cn3)CC2)c1,1,4,-1,1,-6,-19

# Screening results: PubChem BioAssay, several laboratories
